From PubChem BioAssay AID1851 (National Center for Advancing Translational Sciences (NCATS), 2009)
In all, about 16,000 compounds went through this assay and about 5,100 (32%) were called active. Not shown: some 25% with an inconclusive outcome. Calls come from the whole dose curve; as a rule, active = well fitted curve in the direction sought with a large enough effect; inconclusive = small, poorly fitted or top-dose-only effect, or effect the other way; inactive = no such curve, though single readings can be large or run the other way. The list shows a part of the results.

biological target: Cytochrome P450 3A4 (Homo sapiens) (UniProt P08684); assay: Cytochrome panel assay with activity outcomes; conditions: recombinant CYP, pro-luciferin dealkylation, luminescence, p450-cyp3a4; series mostly up to 57.1 µM
% is set by controls: 0 for no effect and ±100 for the full control effect.

Sequence of Cytochrome P450 3A4 (Homo sapiens) (P08684 whole entry, looked up): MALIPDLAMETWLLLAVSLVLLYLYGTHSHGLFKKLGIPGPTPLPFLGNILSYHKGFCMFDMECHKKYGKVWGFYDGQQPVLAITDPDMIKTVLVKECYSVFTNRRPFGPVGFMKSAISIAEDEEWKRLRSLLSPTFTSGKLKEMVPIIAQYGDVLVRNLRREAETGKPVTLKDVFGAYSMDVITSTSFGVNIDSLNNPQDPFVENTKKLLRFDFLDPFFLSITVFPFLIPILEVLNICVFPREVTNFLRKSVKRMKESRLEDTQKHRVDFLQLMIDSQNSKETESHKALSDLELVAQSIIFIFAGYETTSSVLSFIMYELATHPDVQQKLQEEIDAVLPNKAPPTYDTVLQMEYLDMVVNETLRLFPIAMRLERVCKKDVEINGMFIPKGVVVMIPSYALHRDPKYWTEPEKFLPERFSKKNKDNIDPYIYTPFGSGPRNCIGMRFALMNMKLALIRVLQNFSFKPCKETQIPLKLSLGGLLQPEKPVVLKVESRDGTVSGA

| SMILES | AC50 | activity, negative = inhibition |
| --- | --- | --- |
| C=CC[C@@H]1C=C[C@H](O/N=C2\c3cc(OC)ccc3O[C@H](c3cccc(OC)c3)[C@H]2O)[C@H](CO)O1 |  | -80.3% [at 11.4 µM] (inactive) |
| NCCCCCc1nnc(SCc2ccccc2Cl)o1 | inactive |  |
| Oc1ccc(Cl)cc1Cc1cc(Cl)cc(Cc2cc(Cl)ccc2O)c1O |  | -24.4% [at 11.4 µM] (inactive) |
| COc1cccc([C@H]2Oc3ccc(OC)cc3/C(=N\O[C@@H]3O[C@H](COC(C)=O)[C@H](OC(C)=O)[C@H](OC(C)=O)[C@H]3OC(C)=O)[C@@H]2O)c1 | 3.16 µM (active) |  |
| CC(C)OCCCN1C(=O)c2ccccc2C1C(=O)NC1CCCCC1 (stereo unspecified) | 12.6 µM (active) |  |
| O=C(O)CN(CCOCCOCCN(CC(=O)O)CC(=O)O)CC(=O)O | inactive |  |
| COc1ccc(/C=C/C(=O)Nc2nc(C)cc(C)n2)cc1OC |  | 2.05% [at 2.29 µM] (inactive) |
| CC(=O)NS(=O)(=O)c1ccc(NC(=S)NC(=O)c2ccco2)cc1 | inactive |  |
| CC(C)=CCC/C(C)=C/CO/N=C1/C[C@@H](O)[C@@H](O)[C@@H]2[C@@H]3C(=O)N(C4CCCCC4)C(=O)[C@H]3CC[C@@H]12 |  | -27% [at 11.4 µM] (inactive) |
| CCc1ccc(C2=Nn3c(nnc3-c3cccs3)SC2)cc1 | 25.1 µM (active) |  |
| Cc1cc(=O)c2c(O)c(O)ccc2o1 | inactive |  |
| Cc1ccc(SCC(=O)Nc2cccc(NC(=O)c3ccco3)c2)cc1 | 22.4 µM (active) |  |
| Cc1ccc(NC(=O)c2cc(N3C(=O)C4CC=CCC4C3=O)ccc2N2CCOCC2)cc1Cl (stereo unspecified) | 12.6 µM (active) |  |
| O=C(Cn1cnc2c(oc3ccccc32)c1=O)NCc1ccco1 | inactive |  |
| Cc1cc2ccccc2c(=O)n1CC(=O)NCC(=O)N1CCCC1 | inactive |  |
| CCCCN(C)Cc1c(C)[nH]c2ccc(Cl)cc2c1=O | inactive |  |
| COc1ccc(O[C@H]2C=C[C@@H](c3ccccc3)O[C@H]2COC(=O)CC/C(C)=N/OCC[C@@H]2C=C[C@H](OC(C)=O)[C@H](COC(C)=O)O2)cc1 | 3.98 µM (active) |  |
| CCN1CCN(CCCNC(=O)C(NC(=O)C2CCC(C)CC2)C(C)C)CC1 (stereo unspecified) | inactive |  |
| COCCCN1C(=O)C(=O)/C(=C(/O)c2ccc(OC(C)C)c(C)c2)C1c1ccncc1 (stereo unspecified) | inactive |  |
| CCCCCCCCC(=O)NCc1cc(OC)c(O)cc1I | 3.16 µM (active) |  |
| Cc1cccc(CNc2ccnc(-c3ccc(C(=O)N(C)C)cc3)n2)c1 | 3.16 µM (active) |  |
| c1ccc(CCCNc2nnnc3ccccc23)cc1 |  | -29.6% [at 11.4 µM] (inactive) |
| CC(C)N(CC(=O)O)CC(=O)O |  | -7.3% [at 11.4 µM] (inactive) |
| N#C/C(=C\c1ccc(O)c(O)c1)C(N)=O | inactive |  |
